Consider 22 molecules from PubChem BioAssay (Tox21).

Molecules are shown by their SMILES. Results filed as inconclusive are left out. A number with no mark means an inactive call. Calls of active or inactive are those of the source. Unless noted, the call rests on the fitted dose curve; in most records, active means well fitted curve in the direction sought with a large enough effect in the repeat runs; inconclusive means weak or mixed curves; inactive means no such curve, though single readings can be large; an effect the other way counts as inactive or inconclusive.

The nature of experiment [1]: qHTS assay to identify small molecule agonists of the vitamin D receptor (VDR) signaling pathway - cell viability counter screen (AID 743224). Further: nearly all actives have a fitted effect of over 50% in size. Further: potency means the concentration at half of the fitted maximal effect. Summed up:
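Plated VDR-bla cells (4 h, 37C) received compound, incubated 16 h, then LiveBLAzer substrate 2 h RT; CellTiter-Glo added afterwards, luminescence read at 30 min.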
On the technique in general: qHTS replaces the single test concentration by a dilution series.

A short description of experiment [2]: qHTS assay to identify small molecule antagonists of the vitamin D receptor (VDR) signaling pathway - cell viability counter screen (AID 743225). Further: nearly all actives have a fitted effect of over 50% in size. Further: potency means the concentration at half of the fitted maximal effect. Put shortly: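 HEK293T VDR-bla; cpd + 1a,25-(OH)2D3 3 nM final, 16 h 37C/5% CO2; B/G FRET substrate 2 h RT; then CellTiter-Glo 30 min RT, luminescence.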
Experiment [3] in a line: qHTS assay to identify small molecule agonists of the NFkB signaling pathway (AID 1159509; active means well fitted curve in the direction sought with a large enough effect in the signal ratio in the repeat runs, not every such curve was filed as active; the % refers to the signal ratio; further: series mostly up to about 61 µM). Put shortly: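 After overnight attachment, reporter cells received test compounds, DMSO or positive controls and were incubated 5 hr at 37 C. FRET substrate was then added for 1.5 hr at room temperature before dual-emission fluorescence reading.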
Experiment [4] in a line: qHTS assay to identify small molecule agonists of the NFkB signaling pathway - cell viability counter screen (AID 1159515; calls by dose curve; further: series mostly up to about 61 µM; nearly all actives have a fitted effect of over 55% in size). Put shortly: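 Using the same wells as the NFkB reporter read, ME-180 NFkB-bla cells given compounds for 5 hr were assessed for viability via CellTiter-Glo, with luminescence taken after a 30 min room-temperature incubation.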
A short description of experiment [5]: qHTS assay to identify small molecule agonists of the endoplasmic reticulum stress response signaling pathway (AID 1159516; active means well fitted activation curve with a large enough effect in the signal ratio in the repeat runs, not every such curve was filed as active; the % refers to the signal ratio). Summed up:
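An ESRE-bla HeLa cell assay: compounds were pin-transferred from DMSO onto overnight-plated cells and left 5 hr at 37 C. Substrate was then loaded for 2 hr at room temperature before reading fluorescence at 460 nm and 530 nm.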

Experiment [6] can be described thus: qHTS assay to identify small molecule agonists of the endoplasmic reticulum stress response signaling pathway - cell viability counter screen (AID 1159517; calls by dose curve;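 further: HeLa cells carrying an ER stress response element beta-lactamase reporter; series mostly up to about 61 µM; nearly all actives have a fitted effect of over 50% in size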). Put shortly:
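Cells, HeLa ESRE-bla; density, 1,500/well; dosing, 5 hr at 37 C, 5% CO2; readout, CellTiter-Glo luminescence after 30 min RT.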

A short description of experiment [7]: qHTS assay to identify small molecule antagonists of the retinoid-related orphan receptor gamma (ROR-gamma) signaling pathway - cell viability counter screen (AID 1159520). Further: nearly all actives have a fitted effect of over 50% in size. Summed up:
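Cytotoxicity was read from cellular ATP (CellTiter-Glo luminescence) after 16 hr at 37 C with 1 uM doxycycline induction. The inducer was added 2 hr after compound transfer to Tet-on ROR gamma CHO cells.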

Experiment [8] can be described thus: qHTS assay to identify small molecule agonists of the AP-1 signaling pathway - cell viability counter screen (AID 1159525; calls by dose curve; further: nearly all actives have a fitted effect of over 55% in size). Put shortly:
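Luminescent ATP readout (Cell Titer Glo, 30 min RT), normalised to DMSO and tetra n-octyl ammonium bromide controls. Cells were ME-180 AP-1-bla in 0.5% dialyzed FBS Opti-MEM, with a 5 h, 37 °C compound exposure.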

Experiment [9] is described as follows: qHTS assay to identify small molecule agonists of the AP-1 signaling pathway (AID 1159526; calls by dose curve).
Experiment [10] can be described thus: qHTS assay to identify small molecule agonists of the RXR signaling pathway - cell viability counter screen (AID 1159529). Further: nearly all actives have a fitted effect of over 50% in size. Further: potency means the concentration at half of the fitted maximal effect. Summed up: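 Steps: seed RXR-alpha-UAS-bla HEK 293T cells in assay medium containing 2% charcoal-stripped FBS; incubate 5 hr; add compounds in DMSO; incubate 16 hr at 37 C; after the bla read, add CellTiter-Glo and read luminescence at 30 min.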

A short description of experiment [11]: qHTS assay to identify small molecule antagonists of the retinoid acid receptor (RAR) signaling pathway - cell viability counter screen (AID 1159551). Further: nearly all actives have a fitted effect of over 35% in size. Summed up:
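Retinol-stimulated (1 uM final) C3RL4 cells, compound 6 h, 37 C; readout CellTiter-Glo luminescence (ATP) after 30 min RT incubation.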

Experiment [12] is described as follows: qHTS assay to identify small molecule antagonists of the retinoic acid receptor (RAR) signaling pathway (AID 1159552; further: nearly all actives have a fitted effect of over 50% in size). Summed up: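 Retinol at 1 uM final stimulated RARE-luciferase expression in C3RL4 cells exposed to test compounds for 6 hr at 37 C. Reduced luminescence, read 30 min after detection reagent, indicated pathway antagonism.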
Experiment [13] can be described thus: qHTS assay to identify small molecule agonists of the retinoic acid receptor (RAR) signaling pathway (AID 1159553). Further: potency means the concentration at half of the fitted maximal effect. Summed up:
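Reporter readout comes from luciferase under RARE control in C3RL4 cells; compound exposure lasts 6 hr at 37 C in 5% CO2, and luminescence is recorded following a 30 min room-temperature incubation with reagent.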

For the molecule `CCC(=O)Oc1ccc(/C(CC)=C(\CC)c2ccc(OC(=O)CC)cc2)cc1`, the Potency in [1] and in [10] was 54.9 µM (active) each time. The Potency result in experiment [2], in experiment [7], in experiment [11] and in experiment [12] was “inactive” each time. Moreover, the call in experiment [3], in [4], in [5], in [6], in experiment [8] and in experiment [9] was inactive.

In the case of `CCOC(=O)OCC`, the Potency result in experiment [1], in experiment [7], in [10] and in experiment [11] was “inactive” in each case. Further, the result in experiment [3], in experiment [4], in experiment [5], in experiment [6], in experiment [8] and in experiment [9] was inactive.

In the case of `CC(=O)N(c1onc(C)c1C)S(=O)(=O)c1ccc(N)cc1`, the Potency result in experiment [1], in experiment [2], in experiment [7], in [10], in experiment [12] and in experiment [13] was “inactive” in each case. The call in [3], in [4], in [5], in experiment [6], in experiment [8] and in experiment [9] was inactive.

In the case of `C/C(=N/NC(=O)c1ccncc1)C(=O)O`, the Potency result in [1], in experiment [7], in [10] and in experiment [11] was “inactive” throughout. For the same molecule, the outcome in [3], in experiment [4], in experiment [5], in experiment [6], in experiment [8] and in [9] was inactive.

Consider `NCC1CCCC(CN)C1` (centres undefined), for which the Potency entry in experiment [1], in experiment [7], in [10], in experiment [11] and in [12] was “inactive” throughout. Besides, the call in experiment [3], in experiment [4], in experiment [5], in experiment [6], in [8] and in experiment [9] was inactive.

For `CN(C(=O)C(Cl)Cl)c1ccc(OC(=O)c2ccco2)cc1`, the Potency result in experiment [1], in experiment [2], in [7], in [10] and in experiment [11] was “inactive” in each case. The outcome in experiment [3], in experiment [4], in [5], in experiment [6], in experiment [8] and in experiment [9] was inactive.

Regarding `C=C(C)C(=O)OCCOC(=O)CC(C)=O`, the Potency result in experiment [1], in experiment [7], in experiment [10] and in experiment [11] was “inactive” each time. Also, the call in [3], in [4], in [5], in experiment [6], in experiment [8] and in experiment [9] was inactive.

With `O=c1[nH]c2ccc(S(=O)CCN3CCC(Cc4ccc(F)cc4)CC3)cc2o1` (centres undefined), the Potency entry in experiment [1], in [2], in [7], in experiment [10], in experiment [12] and in [13] was “inactive” in each case. Also, the outcome in experiment [3], in experiment [4], in [5], in experiment [6], in [8] and in [9] was inactive.

As for `COc1ccc(CCC(=O)c2c(O)cc(O[C@@H]3O[C@H](CO)[C@@H](O)[C@H](O)[C@H]3O[C@@H]3O[C@@H](C)[C@H](O)[C@@H](O)[C@H]3O)cc2O)cc1O`, the Potency result in experiment [1], in experiment [2], in experiment [7], in experiment [10], in [11] and in experiment [12] was “inactive” in each case. For the same molecule, the outcome in experiment [3], in experiment [4], in experiment [5], in experiment [6], in experiment [8] and in experiment [9] was inactive.

For the molecule `Nc1ccc(Cl)cc1[N+](=O)[O-]`, the Potency entry in experiment [1], in [7], in experiment [10], in experiment [11] and in experiment [13] was “inactive” throughout. For the same molecule, the molecule was classed as inactive in experiment [3], in [4], in [5], in experiment [6], in [8] and in experiment [9].

Take `CC(CCc1ccc2c(c1)OCO2)NN` (centres undefined): the Potency entry in [1], in experiment [2], in experiment [7], in [10], in experiment [11] and in experiment [12] was “inactive” in each case. For the same molecule, the molecule was classed as inactive in [3], in experiment [4], in experiment [5], in experiment [6], in experiment [8] and in [9].

For `CN(C)C(=O)Nc1ccc(Oc2ccc(Cl)cc2)cc1`, the Potency entry in experiment [1], in experiment [2], in experiment [7], in [10], in experiment [11] and in experiment [12] was “inactive” in each case. The call in experiment [3], in experiment [4], in experiment [5], in experiment [6], in experiment [8] and in [9] was inactive. Also, the Potency in experiment [13] was 61.1 µM (active).

On to `O=C(O)c1c(O)c(-c2ccccc2)nc2ccccc12`, for which the Potency result in experiment [1], in experiment [2], in experiment [7], in experiment [10], in experiment [11] and in experiment [12] was “inactive” in each case. The molecule was called inactive in experiment [3], in [4], in experiment [5], in experiment [6], in experiment [8] and in experiment [9].

In the case of `Cc1cc(C(=C2C=CC(=Nc3ccc(S(=O)(=O)O)cc3S(=O)(=O)O)C=C2)c2ccc(Nc3ccc(S(=O)(=O)O)cc3)cc2)ccc1N`, the Potency entry in experiment [1], in [7], in experiment [10] and in experiment [11] was “inactive” in each case. In addition, the molecule was called inactive in experiment [3], in [4], in [5], in experiment [6], in [8] and in experiment [9].

With `CCn1nc(C)c2c1C(=O)NCC(c1ccc(O)cc1)=N2`, the Potency entry in [1], in experiment [2], in [7], in [10] and in experiment [11] was “inactive” each time. In addition, the call in experiment [3], in [4], in experiment [5], in experiment [6], in experiment [8] and in [9] was inactive.

In the case of `Cn1c(=O)c2c(ncn2CC(=O)O)n(C)c1=O`, the Potency result in experiment [1], in [2], in experiment [7], in [10] and in experiment [11] was “inactive” each time. The molecule was called inactive in experiment [3], in [4], in experiment [5], in [6], in experiment [8] and in experiment [9].

Take `Cc1ccnc2ccccc12`: the Potency result in experiment [1], in experiment [2], in experiment [7], in experiment [10], in [11] and in experiment [12] was “inactive” throughout. For the same molecule, the outcome in experiment [3], in experiment [4], in experiment [5], in experiment [6], in experiment [8] and in experiment [9] was inactive.

Turning to `CCOC(=O)c1ccccc1OC`, the Potency entry in experiment [1], in [2], in experiment [7], in experiment [10], in [11] and in experiment [12] was “inactive” in each case. In addition, the Potency result in experiment [13] is “inactive”. Besides, the call in [3], in experiment [4], in experiment [5], in [6], in experiment [8] and in experiment [9] was inactive.

Take `CCOC(=N)CC(=O)OCC`: the Potency result in experiment [1], in experiment [2], in [7], in [10], in experiment [11] and in experiment [12] was “inactive” throughout. For the same molecule, the Potency entry in [13] was “inactive”. Also, the molecule was classed as inactive in experiment [3], in [4], in [5], in [6], in [8] and in experiment [9].

With `CN1CCN(CCCN2c3ccccc3Sc3ccc(S(=O)(=O)N(C)C)cc32)CC1`, the Potency in [2] and in experiment [10] was 23.9 µM (active) throughout. Further, the molecule was called inactive in experiment [3], in experiment [4], in experiment [5], in experiment [6], in experiment [8] and in experiment [9]. Also, the Potency entry in experiment [7] and in [11] was “inactive” in each case.

For the molecule `C=CCOC(=O)/C=C\C(=O)OCC=C`, the Potency result in experiment [1], in experiment [2], in [7], in experiment [10] and in experiment [11] was “inactive” throughout. In addition, the outcome in experiment [3], in experiment [4], in [5], in [6], in [8] and in experiment [9] was inactive.

Turning to `CN1Cc2cc(C(=O)N3CCC(C4CCNCC4)CC3)ccc2N[C@@H](CC(=O)O)C1=O`, the Potency result in [1], in experiment [7], in experiment [10] and in experiment [11] was “inactive” throughout. Further, the molecule was classed as inactive in experiment [3], in [4], in experiment [5], in [6], in experiment [8] and in experiment [9].
